Rows were chosen to be rich in hits. Some 8.7% of all compounds tested hit in one or more screens of this group.
HP1b chromo inh: HP1-beta chromodomain-methylated histone interaction inhibition; AID 540317; 390,000 tested, 0.56% active; AlphaScreen HP1-beta / biotin-H3K9me3 peptide binding; Potency, µM (series often up to 114 µM), for the others: top-dose activity change, negative = inhibition, actives largely listed as inhibitors; P83916; note: nearly all actives have a fitted effect of over 70% in size
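HP1-beta protein (50 nM final) preincubated 30 min at room temperature with biotinylated H3(1-18)K9me3 peptide (50 nM) in PBS pH 7.4, 0.01% Tween-20, then compound added for 30 min. AlphaScreen streptavidin donor/nickel chelate acceptor beads (10 ug/mL final), 30 min dark, luminescence read.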
G9a inh: G9a (human) methyltransferase inhibition. Q96KQ7. G9a H3K9 monomethylation, AlphaScreen, 2 h. Potency, µM (titrated, usually from 102 µM), for inactives: at the top dose activity, negative = inhibition, actives largely listed as inhibitors. 350,000 tested, 8.8% active. AID 504332; note: % is set by controls: 0 for no effect and ±100 for the full control effect; nearly all actives have a fitted effect of over 75% in size
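Chemiluminescent proximity detection of H3K9 monomethylation, read after 10 min bead incubation in the dark. Reaction: 20 nM G9a, 500 nM biotin-H3K9 peptide, 20 uM SAM cofactor, 2 h, room temperature, following 15 min enzyme-compound preincubation.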
12-LOX inh: inhibitors of human 12S-lipoxygenase ALOX12; purified 12hLO, xylenol orange hydroperoxide absorbance; AID 1671190; P18054; 580,000 tested, 1.1% active; Potency, µM (series often up to 108 µM), inactives show at the highest dose activity change, negative = inhibition, most hits filed as inhibitors; note: % is set by controls: 0 for no effect and ±100 for the full control effect
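Purified human 12hLO at 150 nM in 25 mM Hepes, 0.01% Triton X-100, pH 7.0, preincubated 15 min at room temperature with compound. Reaction started with 40 uM arachidonic acid, 30 min at room temperature. Hydroperoxide measured by Fe-xylenol orange, 573/405 nm absorbance ratio.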
Sfp PPTase inh: blocks B. subtilis Sfp PPTase activity | Q9F4F7 | Biochemical Sfp PPTase activity, qHTS | Potency, µM, inactives show largest response in the series, negative = inhibition, hits mostly inhibitors | 310,000 tested, 3.5% active | AID 1490;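 note: the enzyme is Sfp with the accession as filed and its product quenches rhodamine fluorescence; 0% = enzyme reaction without inhibitor and -100% = no enzyme wells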
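With Hepes-Na pH 7.6 buffer containing 10 mM MgCl2, Sfp (15 nM) modified BHQ-2-YbbR (12.5 uM) using rhodamine-CoA (5 uM). Two reads 30 minutes apart at 525/598 nm yielded each well's rate.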
JMJD2A Tudor inh: blocks the human JMJD2A Tudor domain; AlphaScreen JMJD2A-Tudor / H3K4me3 peptide binding; Potency, µM (highest dose often 114 µM), inactives show at the top dose activity change, negative = inhibition, actives largely listed as inhibitors; 390,000 tested, 4.4% active; AID 504339; note: % is set by controls: 0 for no effect and ±100 for the full control effect; nearly all actives have a fitted effect of over 50% in size
BAZ2B inh: BAZ2B (human) inhibition; Potency, µM (titrated, usually from 114 µM), without a hit: at the top dose activity change, negative = inhibition, most hits filed as inhibitors; AlphaScreen BAZ2B-H3K14Ac peptide displacement; 360,000 tested, 4.4% active; AID 504333; Q9UIF8; note: % is set by controls: 0 for no effect and ±100 for the full control effect; nearly all actives have a fitted effect of over 60% in size
Target sequence (Q9UIF8 whole entry, looked up): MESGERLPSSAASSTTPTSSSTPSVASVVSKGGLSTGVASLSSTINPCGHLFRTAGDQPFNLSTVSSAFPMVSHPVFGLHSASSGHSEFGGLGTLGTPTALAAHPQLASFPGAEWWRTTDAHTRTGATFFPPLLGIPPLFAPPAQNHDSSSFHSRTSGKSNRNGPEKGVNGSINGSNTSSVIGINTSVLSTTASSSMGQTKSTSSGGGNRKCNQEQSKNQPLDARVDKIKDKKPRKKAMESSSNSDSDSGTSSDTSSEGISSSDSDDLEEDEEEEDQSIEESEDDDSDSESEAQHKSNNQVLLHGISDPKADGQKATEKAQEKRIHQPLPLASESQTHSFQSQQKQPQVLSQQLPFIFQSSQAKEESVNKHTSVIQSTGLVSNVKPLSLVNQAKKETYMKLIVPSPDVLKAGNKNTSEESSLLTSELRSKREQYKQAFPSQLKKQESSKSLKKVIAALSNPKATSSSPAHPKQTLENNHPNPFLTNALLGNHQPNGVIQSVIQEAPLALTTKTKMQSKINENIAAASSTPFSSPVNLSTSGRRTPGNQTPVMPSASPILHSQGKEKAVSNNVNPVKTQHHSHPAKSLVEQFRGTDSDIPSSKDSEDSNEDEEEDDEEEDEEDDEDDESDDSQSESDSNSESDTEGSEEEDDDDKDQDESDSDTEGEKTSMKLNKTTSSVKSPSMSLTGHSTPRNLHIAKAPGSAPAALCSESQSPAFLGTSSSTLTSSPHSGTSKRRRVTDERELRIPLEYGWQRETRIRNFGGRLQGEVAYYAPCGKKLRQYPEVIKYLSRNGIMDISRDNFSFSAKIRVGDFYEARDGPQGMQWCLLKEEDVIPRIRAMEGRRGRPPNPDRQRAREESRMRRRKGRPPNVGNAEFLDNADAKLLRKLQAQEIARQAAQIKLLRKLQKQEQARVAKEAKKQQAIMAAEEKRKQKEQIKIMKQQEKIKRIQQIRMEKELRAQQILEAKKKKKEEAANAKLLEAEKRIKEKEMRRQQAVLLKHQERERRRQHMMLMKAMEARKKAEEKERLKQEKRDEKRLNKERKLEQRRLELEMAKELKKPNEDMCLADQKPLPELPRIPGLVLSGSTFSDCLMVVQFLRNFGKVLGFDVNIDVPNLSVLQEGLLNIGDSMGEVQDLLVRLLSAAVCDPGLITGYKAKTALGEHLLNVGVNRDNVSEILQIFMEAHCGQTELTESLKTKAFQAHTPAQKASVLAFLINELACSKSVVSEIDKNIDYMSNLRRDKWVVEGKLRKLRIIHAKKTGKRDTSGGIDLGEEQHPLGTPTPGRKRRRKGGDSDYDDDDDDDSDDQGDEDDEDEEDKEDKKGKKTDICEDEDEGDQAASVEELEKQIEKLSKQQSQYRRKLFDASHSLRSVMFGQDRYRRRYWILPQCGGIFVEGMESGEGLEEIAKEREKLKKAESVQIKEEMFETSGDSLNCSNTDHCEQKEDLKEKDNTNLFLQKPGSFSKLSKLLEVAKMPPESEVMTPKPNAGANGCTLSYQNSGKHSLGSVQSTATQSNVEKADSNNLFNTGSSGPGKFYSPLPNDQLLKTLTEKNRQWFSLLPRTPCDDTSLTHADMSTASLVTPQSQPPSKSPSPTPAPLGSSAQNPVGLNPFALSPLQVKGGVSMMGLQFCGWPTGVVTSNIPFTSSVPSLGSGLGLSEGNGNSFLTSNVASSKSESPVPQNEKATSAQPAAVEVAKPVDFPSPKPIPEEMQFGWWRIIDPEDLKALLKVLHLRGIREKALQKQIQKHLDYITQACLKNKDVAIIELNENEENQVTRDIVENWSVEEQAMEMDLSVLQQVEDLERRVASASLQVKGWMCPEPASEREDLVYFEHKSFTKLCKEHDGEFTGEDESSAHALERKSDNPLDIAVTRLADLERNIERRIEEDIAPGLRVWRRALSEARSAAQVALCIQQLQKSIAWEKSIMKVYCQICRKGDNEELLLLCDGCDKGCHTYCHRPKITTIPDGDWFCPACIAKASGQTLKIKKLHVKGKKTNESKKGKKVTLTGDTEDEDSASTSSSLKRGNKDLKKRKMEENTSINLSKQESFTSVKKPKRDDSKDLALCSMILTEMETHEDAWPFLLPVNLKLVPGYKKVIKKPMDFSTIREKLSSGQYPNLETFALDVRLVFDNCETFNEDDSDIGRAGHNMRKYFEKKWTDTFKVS
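AlphaScreen displacement: compounds (up to 110uM) incubated 30 min at room temperature with a preformed 50 nM BAZ2B/50 nM biotinylated H3K14Ac peptide complex in PBS pH 7.4 with Tween-20. Donor and acceptor beads at 10 ug/mL final added, 20 min light-protected before reading.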
Starred values were filed as active, the others as inactive; i = inactive; ? = inconclusive; . = not tested or not shown; [ ] = dose if it differs, or a comment. Calls come from the whole dose curve; as a rule, active = well fitted curve in the direction sought with a large enough effect; inconclusive = small, poorly fitted or top-dose-only effect, or another doubt; inactive = no such curve, though single readings can be large; an effect the other way counts as inactive or inconclusive. Potency is the fitted concentration of half-maximal effect.

SMILES | HP1b chromo inh | G9a inh | 12-LOX inh | Sfp PPTase inh | JMJD2A Tudor inh | BAZ2B inh
CCCN(Cc1ccccc1)C(=O)COc1ccc2ccc(=O)oc2c1 | . | . | 1% | . | . | .
O=C(c1ccccc1)[C@@H]1[C@@H]2C(=O)N(c3ccc(F)cc3)C(=O)[C@@H]2C2CCCN21 (stereo partly specified) | -10% | . | ? | 89µM* | ? | -1%
CC12CCC(=O)N1C(C(=O)Nc1nc3ccc(S(C)(=O)=O)cc3s1)CS2 (stereo unspecified) | 26% | ? | 132% | 13% | -10% | -10%
O=S(=O)(c1ccccc1)c1nc(-c2cccs2)oc1NCCCn1ccnc1 | 20% | -1%[12.7 µM] | ? | -6% | ? | ?
Cc1ccc(NC(=O)Cn2c(=O)c3c(C)cc(C)nc3n(-c3ccccc3)c2=O)c(Cl)c1 | . | . | -24% | . | . | .
O=C(CNc1cccc2ccccc12)N/N=C/c1ccc([N+](=O)[O-])cc1 | 37% | 8.9µM* | -15% | 6% | -2% | -2%
O=C1CN(C(=O)c2ccc(Br)o2)C(c2ccccc2)c2cc(Cl)ccc2N1 (stereo unspecified) | -5% | 56µM* | 19%[57.4 µM] | ? | -34% | ?
CNC(=O)[C@H]1C[C@H](Oc2ccccc2)CN1Cc1ccc(F)c(F)c1 | . | . | 37% | . | . | .
CC(/C=C1\SC(=Nc2cccnc2)NC1=O)=C\c1ccccc1 | -16% | . | i | 14% | 79µM* | -10%
Cc1ccc(C)c(NC(=O)COc2coc(CN3CCc4ccccc43)cc2=O)c1 | -9% | ? | ? | . | -34% | ?
Cc1sc2ncnc(NCCN3CCOCC3)c2c1C | -50% | 8.9µM* | 0% | -24% | 1.6µM* | 50µM*
CN1CCC/C1=C1/C(=O)N(c2ccccc2)N=C1NC(=O)Nc1cccc(Cl)c1 | -16% | -36% | -14% | 7% | 20µM* | -18%
O=S(=O)(NCCCn1ccc2ccccc21)c1cccc(F)c1 | . | . | -30% | . | . | .
CCc1nc(-c2c3n(c(=O)n(Cc4cc(F)cc(F)c4)c2=O)CCCC3)no1 | . | . | 40% | . | . | .
Cc1ccc(N(C(C)C(=O)NCc2ccccn2)S(C)(=O)=O)cc1C (stereo unspecified) | . | . | 25% | . | . | .
COC(=O)c1cc(=O)n(CCc2ccccc2F)c(=Nc2ccc(F)c(Cl)c2)s1 | 3% | 40µM* | 7% | 3% | ? | ?
CC(C)(C)c1ccc(OCC(=O)NNC(=S)NC(=O)c2ccccc2[N+](=O)[O-])c(Br)c1 | ? | 45µM* | ? | 40µM* | ? | -26%
CCN(CC)c1ccc(NS(=O)(=O)c2ccc(C(C)C)cc2)cc1C(=O)O | . | . | -28% | . | . | .
Cc1ccc2nc(SCC(=O)c3c(N)n(C4CC4)c(=O)[nH]c3=O)[nH]c2c1 | ? | 18µM* | ? | . | -8% | -5%
CC(C)CN1CCN(C2CCOC3(CCN(C(=O)c4cccs4)CC3)C2)CC1 (stereo unspecified) | . | . | 45% | . | . | .
COCCNCCCOc1ccc(Cl)cc1Br | ? | 11µM* | -21% | -7% | 7.9µM* | 50µM*
Cn1c(=O)c(-c2cc(=O)[nH][nH]2)c(O)c2ccccc21 | 8% | -28% | -2% | 22% | 35µM* | 56µM*
CCN(CC(=O)NCc1ccc(F)cc1)C(=O)c1ccc(Cl)cc1 | 21% | 14% | 32% | 11% | -7% | -1%
Cc1cccc(NC(=O)N(Cc2cccs2)C2CC2)c1 | . | . | 39% | . | . | .
COc1ccc(NS(=O)(=O)c2cc3[nH]c(=O)c(=O)[nH]c3cc2C)cc1 | . | . | -8% | . | . | .
SMILES | HP1b chromo inh | G9a inh | 12-LOX inh | Sfp PPTase inh | JMJD2A Tudor inh | BAZ2B inh
O=C(CC1(O)C(=O)N(C/C=C/c2ccccc2)c2ccccc21)c1ccccn1 (stereo unspecified) | -19% | 50µM* | -7% | -6% | ? | -32%
CCOC(=O)c1c(NC(=O)c2ccncc2)sc(C)c1C | 19% | 16µM* | ? | 22µM* | -21% | -8%
CCCCC(=O)NC(=S)Nc1cc(C(=O)O)ccc1OC | 30% | 1% | ? | 10% | -5% | -23%
Cc1ccc(S(=O)(=O)NCc2ccccn2)c(C)c1C | 12% | 12%[59 µM] | ? | 2% | -12% | ?
CCCCc1ccc(-c2csc(NC(=O)COCc3nc4ccccc4c(=O)[nH]3)n2)cc1 | . | . | -5% | . | . | .
Cc1ccc(NS(=O)(=O)c2ccc(N3C(=O)CCC3=O)cc2)cc1 | 29% | 50µM* | -5% | -4% | 30% | 0%
CCOc1ccc(-c2nnc3ccc(SCc4ccc(C(=O)OC)o4)nn23)cc1 | 12% | 11µM* | ? | 11µM* | -36% | 3%
Cc1cccc(NC(=O)C2CCN(C(=O)c3nnn4cc(C)[nH]c(=O)c34)CC2)c1 | . | . | 36% | . | . | .
COC(=O)c1sc(N2C(=O)C(O)=C(C(=O)c3ccc(C)o3)C2c2ccco2)nc1C (stereo unspecified) | 7% | . | ? | 12% | -26% | -5%
O=C(NCc1ccncc1)C(=O)Nc1ccc2c(c1)OCO2 | 78% | ? | -2% | 11% | -11% | ?
Cc1cc2cc(NS(=O)(=O)c3ccc4ccccc4c3)ccc2[nH]1 | . | . | 10µM* | . | . | .
Cc1nnc(C)n1/N=C/c1c(O)ccc2ccccc12 | 37% | 7%[2.33 µM] | -11% | -27% | 8.9µM* | ?
COc1ccc(-c2sc(Nc3cccc4ccccc34)n[n+]2C)c(C)c1C | 109% | . | ? | . | 41% | .
CCCCc1ccc(/C=C2\C(=O)ON=C2c2ccccc2)s1 | 31% | 21%[59 µM] | -12% | -3% | -11% | 9%
CC(=O)c1ccccc1OCCCN1CCCCC1 | ? | 11µM* | ? | ? | 3.2µM* | 50µM*
Cc1cccc(NC(=O)c2nn(C)c(=O)c3ccccc23)c1 | . | . | 14% | . | . | .
CC(C)Cc1c2c([nH]c(=S)c1C#N)CCCC2 | -24% | 2.2µM* | ? | 2µM* | 56µM* | -30%
CCCCCc1ccc(-c2ccc(C3CCC(CCC)CC3)c(F)c2)nc1 (stereo unspecified) | . | . | -9% | . | . | .
